This is part of a sample that, as a whole, favours compounds with a hit. Of some 83,000 tested, about 20% had one in any assay.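 48-hour exposure, single concentration, 96-well plates; percent growth endpoint where 0 means no net growth. Active: below 10.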 Unmarked numbers belong to inactive results. Calls of active or inactive are those of the source.
test system: NCI-H460 lung; experiment: NCI-60 one-dose screen, 48 h (100 = growth as untreated, 0 = no growth, -100 = all killed); details: 10 µM unless noted

SMILES | growth
COc1cc(/C=C/C(=O)c2ccc(N3CCN(C)CC3)cc2)ccc1F | 102%
O=C(Nc1cccc(-c2nc(-c3ccc(NC(=O)c4cccnc4)cc3Cl)no2)c1)Nc1ccc(NC(=O)C2CC2)c(C(F)(F)F)c1 | -77.7% (active)
CCNC(=O)Oc1ccc(/C(=C(/C)c2ccc(Cl)cc2)c2ccc(OCCN3CCCC3)cc2)cc1 | 80.6%
CS(=O)c1nccc(-c2c(-c3ccc(F)c(OCc4ccc(F)cc4)c3)nc3sccn23)n1 (stereo not drawn) | 35.6%
CN1CCN(c2ccc(NC(=O)Nc3ccc4c(ccn4-c4cccc(C(N)=O)n4)c3)cc2C(F)(F)F)CC1 | 87.2%
O=c1oc2ccc(-c3ccc(F)cc3F)cc2c(=O)n1-c1ccc(F)c(F)c1 | 2.7% (active)
N#Cc1c(NC(=O)c2ccc(F)c(Cl)c2)sc2c1CCC(=O)C2 | 4.07% (active)
CC(C)SC1=NC(=C(C(=N1)NC2=ClC=CC=C2)C#N)C3=CC=CC=C3 | 22.2%
CCOC(=O)c1c(NCC(=O)Nc2cccc(Cl)c2)sc2c1CCCC2 | 92.5%
COc1ccc([C@H]2[C@H](O)C(=O)N2c2cc(OC)c(OC)c(OC)c2)cc1 | 3.39% (active)
O=c1[nH]c2cc(Cl)ccc2n1C1CCN(c2ccc3nnc(Cl)n3n2)CC1 | 100%
O=C1[C@@H]2Cc3c([nH]c4ccccc34)[C@H](c3c(Cl)cccc3Cl)N2C(=O)CN1C1CCN(Cc2ccccc2)CC1 | 9.15% (active)
CS(=O)(=O)c1ccc2c(c1)c1c(n2Cc2ccc(Cl)cc2)CCCC1 | 71.6%
O=C(CCCCCCN1CC(=O)N2[C@@H](c3ccc(Cl)c(F)c3)c3[nH]c4ccccc4c3C[C@H]2C1=O)NO | 79.5%
O=C(c1ccc(O)cc1)[C@@H]1[C@@H]2CCCN2[C@@]2(C(=O)N(C(=O)c3ccc(F)cc3)c3ccccc32)[C@H]1c1ccc(F)cc1 | 99.6%
COc1cc(-c2nc(SCc3ccc(C)cc3)[nH]c(=O)c2C#N)ccc1OCc1ccccc1 | 104%
CN(C)C(=O)c1ccccc1-n1cnc2ccccc2c1=O | 101%
CCN1C(=O)N(CC)C2SC(N/N=C/c3ccccc3)=NC21 (stereo not drawn) | 6.05% (active)
CCOC(=O)Nc1ccc(-c2nc(-c3cccc(O)c3)c(-c3ccnc(Br)c3)[nH]2)cc1 | 37.6%

SMILES | growth
O=C1c2c(c3c4cc(Br)ccc4[nH]c3c3ccc4ccccc4c23)C(=O)N1CCN1CCCCC1 | -67.7% (active)
CN(C)CCn1c2ccc(N)cc2c2nc3ccccc3nc21 | 6.26% (active)
COc1ccc(-c2cc(-c3cccc4ccccc34)n3c(n2)nc2ccccc23)cc1 | 13.5%
Nc1c(C(=O)c2ccccc2)sc2nc(-c3cnccn3)cc(-c3cccs3)c12 | 103%
CCOC(=O)c1c(Nc2ccccc2)nn2c(-c3ccc(OC)c(OC)c3)ccnc12 | 47.9%
O=C(COc1ccc(C2SCC(=O)N2c2ccccc2)cc1)c1ccccc1 (stereo not drawn) | 102%
CCn1c2ccc(/C=N/OCCCN(C)C)cc2c2cc(/C=N/OCCCN(C)C)ccc21 | -3.59% (active)
N/C(=N\OC(=O)CSc1nc2ccccc2s1)c1ccc2ccccc2c1 | 108%
COc1ccc(-c2nc3cc(Cl)c(Cl)cc3n2CC(=O)N=Nc2c(O)[nH]c3ccc(Br)cc23)cc1 | -42.5% (active)
Oc1ccc(-c2nnc(SCc3ccc(O)c4ncccc34)o2)cc1 | 2.22% (active)
CC1=CC(=O)CC(C)(C)[C@@]1(O)/C=C/C(C)=C\C(=O)O | -6.19% (active)
O=C(N/N=C\c1ccc(Cl)cc1)c1ccc2nc(-c3ccc(Br)cc3)[nH]c2c1 | -76.4% (active)
CS(=O)(=O)c1nccc(-c2c(-c3ccc(F)c(OCc4ccccc4)c3)nc3sccn23)n1 | 43.5%
C=CCn1c(SCC(=O)Nc2ccc(OC)cc2)nnc1-c1ccc(Cl)cc1 | 104%
CN1C(=O)N(C)C2Nn3c(s/c(=C\c4ccccn4)c3=O)=NC21 (stereo not drawn) | 110%
Oc1ccc(-c2nnc(SCc3ccc(O)c4ncccc34)n2-c2ccccc2)cc1 | 3.78% (active)
Fc1ccccc1/C=C(/C1=NCCN1)n1cnc2ccccc21 | 104%
COc1cnc2c(c1)C(=O)c1c-2n(CCCn2ccnc2)c(=O)c2cc(OC)c(OC)cc12 | -47.9% (active)
CC[C@@](C)(NC(=O)C(C)(C)NC(=O)[C@@H](NC(=O)[C@@H]1CCCN1C(=O)C(C)(C)NC(=O)[C@H](CC(C)C)NC(=O)CNC(=O)C(C)(C)NC(=O)[C@@H](NC(=O)C(C)(C)NC(=O)[C@H](CCC(N)=O)NC(=O)[C@H](C)NC(=O)C(C)(C)NC(=O)[C@H](C)NC(=O)C(C)(C)NC(=O)[C@H](C)NC(=O)C(C)(C)NC(C)=O)C(C)C)C(C)C)C(=O)N[C@@H](CCC(N)=O)C(=O)N[C@@H](CCC(N)=O)C(=O)N[C@H](CO)CC1CCCCC1 | 35.1% [5 µM]

Reference: PubChem BioAssay (NCI)
